# In the library only some 1.3% were active in any assay of this set; here they are far more common.
# GALR2 blocker – GALR2 antagonists in receptor-expressing cells, primary screen. antagonist mode. inhibition, % at 4 µM. 140,000 compounds, 0.39% hits;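 also: cells stimulated with galanin 1-16 at roughly its EC80; 0% = agonist challenge control and 100% = basal control without agonist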
# GALR2 agonist – GALR2 receptor agonists, primary screen, cell-based. GALR2-expressing cells, agonist activation read-out. activation, % (test concentration not listed). 140,000 compounds, 0.48% hits. AID 803, 2007; in the data active = activation above about 5%, passing the limit was not always enough;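 also: 0% = vehicle buffer wells and 100% = reference agonist at full effect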
# LYP act – LYP phosphatase activators, primary screen, biochemical, DiFMUP fluorescence, 2 µM | Tyrosine-protein phosphatase non-receptor type 22 (Homo sapiens), Q9Y2R2 | 96,000 compounds, 0.11% hits | activation, % at 2 µM | recombinant LYP; 0 = plate median, 100 = signal doubled | AID 697, 2007;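 active = activation at 2 µM above a set limit, the mean plus 5 SD, cut at about 37% in these data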
# S1P2 ag – S1P2 receptor agonists, primary screen, cell-based; Sphingosine 1-phosphate receptor 2 (Homo sapiens), O95136; S1P2-expressing cell line, agonist reporter read-out; activation, % at 4.5 µM; 97,000 compounds, 0.46% hits; AID 729, 2007; in the data active = activation above about 16%;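 also: 0% = vehicle low control and 100% = maximal reference agonist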
# Target sequence (O95136 whole entry, looked up): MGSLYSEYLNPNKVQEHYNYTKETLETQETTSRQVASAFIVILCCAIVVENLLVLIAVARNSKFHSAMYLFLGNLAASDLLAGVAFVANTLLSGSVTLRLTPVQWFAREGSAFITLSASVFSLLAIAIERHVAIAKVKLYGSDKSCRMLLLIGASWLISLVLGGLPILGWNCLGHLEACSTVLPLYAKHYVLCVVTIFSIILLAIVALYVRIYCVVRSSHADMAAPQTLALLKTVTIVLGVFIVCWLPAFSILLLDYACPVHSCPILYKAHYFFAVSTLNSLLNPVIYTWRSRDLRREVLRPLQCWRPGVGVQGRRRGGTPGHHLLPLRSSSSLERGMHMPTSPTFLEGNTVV
# LYP inh 2 – PTPN22 phosphatase inhibitors, primary screen, biochemical, DiFMUP fluorescence, 2 µM | inhibition, % at 2 µM | recombinant LYP catalytic domain | 96,000 compounds, 0.21% hits;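 active = inhibition at 2 µM at or above a set limit, the screen mean plus 3 SD, cut at about 24% in these data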;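 also: 0% = DMSO with enzyme and 100% = enzyme fully blocked by orthovanadate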
# S1P2 blocker – human S1P2 receptor antagonists, primary screen, cell-based. cell-based S1P2 antagonist assay, inhibition at 5 uM. Sphingosine 1-phosphate receptor 2 (Homo sapiens), O95136. 97,000 compounds, 0.21% hits. AID 736, 2007. inhibition, % at 5 µM; in the data active = inhibition above about 45%;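 also: CRE beta-lactamase reporter cells expressing human S1P2 stimulated with S1P; 0% = agonist at EC80 alone and 100% = agonist plus reference antagonist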
# GALR2 ant conf – GALR2 antagonists, retest of hits, confirmation, cell-based | shares compounds with GALR2 blocker | GALR2-expressing cells, antagonist mode, inhibition | 480 compounds, 60% hits | inhibition, % at 4 µM;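 also: cells stimulated with galanin at about its EC80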
# BLA inh counter – inhibitors of NFAT-driven beta-lactamase reporter, confirmation, counter-screen for GALR2 antagonist project, CHO NFAT-bla cells, FRET readout. thapsigargin-stimulated. inhibition, % at 4.2 µM. 480 compounds, 36% hits. shares compounds with GALR2 blocker. AID 867, 2007;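 active = inhibition above the mean inhibition across tested compounds plus 3 SD, cut at about 27% in these data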;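 also: 0% = 500 nM thapsigargin stimulated wells and 100% = unstimulated BSA only wells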
# The depositor's hits bear a star; nt = no result shown. Rule as the data show it, unless noted: active = inhibition above about 27%; inactive = the rest.
SMILES,GALR2 blocker,GALR2 agonist,LYP act,S1P2 ag,LYP inh 2,S1P2 blocker,GALR2 ant conf,BLA inh counter
O=S(=O)(Nc1cc(Sc2cccc3cccnc23)c(O)c2ccccc12)c1ccc(F)cc1,34*,-2,nt,nt,nt,nt,27,17
COc1cccc(/C=N/Nc2nc(N3CCCC3)nc(N3CCCC3)n2)c1O,29*,-1,-9,-10,12,-6,17,3
COc1ccccc1S(=O)(=O)Nc1ccc2cn[nH]c2c1,27*,-2,nt,nt,nt,nt,20,10
CC(C)CC(COCc1ccc(F)cc1)N1CCN(C(=O)c2cccc(C(F)(F)F)c2)CCC1=O (stereo not given),-7,-1,nt,nt,nt,nt,nt,nt
N#CC(C#N)=C1C=CC=CN1/C(=C\c1ccccc1Cl)C(=O)c1ccccc1,73*,-2,nt,nt,nt,nt,89*,99*
Cc1ccc(NC(=O)CN(C)C(=O)Cn2ncc(Cl)c(Cl)c2=O)cc1,60*,-2,nt,nt,nt,nt,83*,33*
CCOC(=O)c1cnc(SC)nc1Oc1cccc(NS(=O)(=O)c2ccc(C)cc2)c1,-9,-1,4,-2,-6,-5,nt,nt
COc1ccc(Br)cc1/C(C)=N/NC1=NCCN1,13,-3,4,-1,-1,16,nt,nt
Nc1ccc2nc(-c3cccs3)[nH]c2c1,28*,-1,-11,-3,6,-14,4,3
N#C/C(=C/c1ccc(-c2ccc(S(N)(=O)=O)cc2)o1)c1nc2ccccc2s1,28*,0,nt,nt,nt,nt,41*,52*
Cn1nc(-c2ccc(Cl)cc2)nc2c(=O)n(C)c(=O)nc1-2,94*,4,-44,-3,45*,99*,100*,95*
COc1ccc(/C=C2\SC(=S)N(NC(=O)c3csc4c3CCCC4)C2=O)cc1,-9,-3,-13,-6,15,8,nt,nt
COc1ccc(/C=N/NC(=O)c2nc(-c3ccccc3)cc(-c3ccccc3)n2)cc1O,3,0,nt,nt,nt,nt,nt,nt
COc1cccc(/C=N/NC(=O)c2ccc(=O)n(C)c2)c1O,3,0,nt,nt,nt,nt,nt,nt
COc1ccc(/C=C/C(=O)Nc2sc3c(c2C(=O)NCc2cccnc2)CCCC3)cc1,5,-1,-8,-9,8,6,nt,nt
COc1ccc(CS(=O)(=O)/C(Cl)=C(/Cl)C(=O)Nc2ccc(OC)nc2)cc1,93*,-4,6,-14,-6,95*,92*,92*
Cn1cnc([N+](=O)[O-])c1S(=O)(=O)c1ccc(Cl)cc1,38*,-1,nt,nt,nt,nt,41*,21
O=C(Nc1ccc(S(=O)(=O)N2CCOCC2)cc1)c1ccc(CN2CCc3ccccc3C2)cc1,28*,-2,-5,-7,10,85*,46*,18
CN(C(=S)NC1CCCCC1)C1(c2ccccc2Cl)CCCCC1=O (stereo not given),27*,0,nt,nt,nt,nt,34*,8
CCCCC(=O)NC(NC(=S)N1CCCCCC1)C(Cl)(Cl)Cl (stereo not given),19,0,nt,nt,nt,nt,nt,nt
COc1cccc(C(=O)Nc2ccc(S(=O)(=O)NCc3ccco3)cc2)c1,29*,0,nt,nt,nt,nt,15,12
CC1=C(C)/C(=N\OS(=O)(=O)c2ccccc2)C=CC1=O,77*,-2,-7,-1,8,96*,78*,71*
COc1ccc(S(=O)(=O)Nc2cc(Sc3ncn[nH]3)c(O)c3ccccc23)cc1,49*,0,1,-2,0,5,17,16
CC1SC(=Nc2ccccc2)N(S(=O)(=O)c2ccccc2)C1=O (stereo not given),-2,1,nt,nt,nt,nt,nt,nt
Cc1cc(C(=O)CN2C(=O)NC3(CCCCC3)C2=O)c(C)n1-c1ccc2c(c1)OCO2,-11,0,nt,nt,nt,nt,nt,nt
SMILES,GALR2 blocker,GALR2 agonist,LYP act,S1P2 ag,LYP inh 2,S1P2 blocker,GALR2 ant conf,BLA inh counter
CCOC(=O)c1cnn(-c2ccccc2)c1NC(=O)CSc1nnc(-c2cccs2)n1CC,1,-2,3,-3,-3,-8,nt,nt
CCn1c(C)nc2cc(C(=O)NNS(=O)(=O)c3c(C)c(C)cc(C)c3C)ccc21,-6,-2,-5,-5,5,13,nt,nt
CCCC(=O)OCCn1c(Br)nc2c1c(=O)[nH]c(=O)n2C,30*,-1,8,-13,-5,-5,25,0
CCc1ccc2c(c1)/C(=C/C(=O)c1cccs1)C(=O)N2,28*,2,11,-4,-7,13,35*,22
CCCCN(C)CC(O)Cn1cc(/C=C/C(=O)c2cccs2)c2ccccc21 (stereo not given),50*,1,nt,nt,nt,nt,29*,43*
COc1ccccc1NC(=O)c1[nH]c(C)c(C(C)=O)c1C,28*,-2,2,-5,-3,7,33*,10
NC(=O)c1c(-c2ccc(Cl)cc2Cl)csc1NC(=O)Cc1ccccc1,34*,0,nt,nt,nt,nt,31*,17
CC(=O)Oc1ccc2cc(-c3nc4ccccc4n3C)c(=O)oc2c1,37*,23*,3,38*,-5,15,23,30*
Cc1ccnc(N2C(=O)c3cccc4c([N+](=O)[O-])ccc(c34)C2=O)c1,36*,3,6,2,-8,52*,42*,40*
COc1ccccc1-n1nc(C(=O)Nc2ccc3c(c2)OCO3)c2ccccc2c1=O,42*,-2,nt,nt,nt,nt,26,31*
CC(=O)c1ccc(Nc2c3c(c(C#N)c4nc5ccccc5n24)CCC3)cc1,-3,1,nt,nt,nt,nt,nt,nt
COc1ccc2cc(Br)ccc2c1CC(=O)NC1CC(C)(C)NC(C)(C)C1,-6,-1,0,-5,-3,2,nt,nt
CCn1c(CSc2nc3ccccc3s2)nnc1SCC(=O)c1ccc(Cl)cc1,-4,-2,-3,-2,1,-24,nt,nt
Cn1c(=O)c(NCCc2ccccc2)c2c3c(cccc31)C(=O)c1ccccc1-2,40*,1,0,-4,-1,29,38*,42*
Cc1nc2ccccn2c1C(=O)NNS(=O)(=O)c1ccc(C(C)(C)C)cc1,30*,-2,nt,nt,nt,nt,20,10
COc1cc(OC)nc(-n2ncc(Br)c(Br)c2=O)n1,103*,-2,nt,nt,nt,nt,103*,105*
O=C1CCC/C(=N\NC(=O)c2ccc(COc3cccc4cccnc34)cc2)C1,1,0,nt,nt,nt,nt,nt,nt
O=C(OCn1ncc(Cl)c(Cl)c1=O)c1ccccc1Cl,95*,-3,-8,-3,10,84*,93*,82*
